Screening results as filed in PubChem BioAssay.
Hits are enriched below; roughly 10% of the tested compounds scored in any of these assays.
hNpr1 antagonist = human Npr1 receptor antagonism. P16066. HEK293 hNpr1 GloSensor cGMP, ANP-stimulated luminescence. Potency, µM (doses to about 46.3 µM), for inactives: top-dose activity change, negative = inhibition, hits mostly inhibitors. actives 1.6% (n = 76,000). AID 1347048; calls by dose curve; further: on the % scale 0 is the no-effect control and ±100 the full control effect; nearly all actives have a fitted effect of over 60% in size
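Compound pre-incubated 30 min at room temperature on GloSensor-loaded HEK293 cells stably carrying hNpr1 and the pGS-40F cGMP biosensor. Stimulation uses hNppA at 0.1 nM final; luminescence is taken at baseline and 20 min post-agonist.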
FLuc inh = inhibitors of firefly (Photinus pyralis) luciferase; P08659; purified P. pyralis luciferase, luminescence, biochemical; Potency, µM (top dose mostly 115 µM), usual class: inhibitors; actives 2.5% (n = 76,000); further: on the % scale 0 is the no-effect control and ±100 the full control effect; nearly all actives have a fitted effect of over 65% in size
Target sequence (P08659 whole entry, looked up): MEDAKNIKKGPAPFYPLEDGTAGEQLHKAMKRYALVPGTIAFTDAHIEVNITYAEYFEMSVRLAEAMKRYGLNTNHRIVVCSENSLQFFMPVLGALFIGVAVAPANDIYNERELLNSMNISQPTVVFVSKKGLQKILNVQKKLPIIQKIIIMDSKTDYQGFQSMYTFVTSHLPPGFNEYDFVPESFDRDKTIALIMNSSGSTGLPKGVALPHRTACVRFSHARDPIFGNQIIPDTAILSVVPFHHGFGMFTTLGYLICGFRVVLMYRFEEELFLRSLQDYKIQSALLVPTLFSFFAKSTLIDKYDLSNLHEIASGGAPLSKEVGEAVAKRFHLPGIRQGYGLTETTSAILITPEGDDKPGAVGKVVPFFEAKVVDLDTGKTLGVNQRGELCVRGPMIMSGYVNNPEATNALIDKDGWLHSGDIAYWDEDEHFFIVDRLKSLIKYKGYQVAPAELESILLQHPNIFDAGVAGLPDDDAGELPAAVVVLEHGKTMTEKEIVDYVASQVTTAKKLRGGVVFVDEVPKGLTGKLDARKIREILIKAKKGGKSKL
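Purified P. pyralis luciferase (10nM final) in 50mM Tris acetate pH 7.5, 10mM Mg acetate, 0.01% Tween-20, 0.05% BSA with 10uM D-luciferin and 10uM ATP. Compounds titrated qHTS. Luminescence imaged on CCD.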
NIH3T3 tox = kills NIH 3T3 cells. Potency, µM (doses to about 96.7 µM), without a hit: top-dose activity change, negative = cytotoxicity, usual class: inhibitors. NIH 3T3 viability, CellTiter-Glo ATP luminescence, 48-72 h. AID 1345082. actives 4.3% (n = 94,000); further: on the % scale 0 is the no-effect control and ±100 the full control effect; nearly all actives have a fitted effect of over 55% in size
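NIH 3T3 cells at 400 cells/well received 23 nL of compound by pintool and were incubated 48 or 72 h at 37 °C. Viability was read as ATP-coupled CellTiter-Glo luminescence.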
HEK cytotox = HEK 293 cell cytotoxicity; AID 1345083; Potency, µM (series often up to 115 µM), inactives show top-dose activity change, negative = cytotoxicity, actives largely listed as inhibitors; HEK 293 viability, ATP luminescence (CellTiter-Glo), 48-72 h; actives 6.6% (n = 94,000); further: on the % scale 0 is the no-effect control and ±100 the full control effect; nearly all actives have a fitted effect of over 60% in size
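Cytotoxicity was scored by loss of ATP-coupled luminescence (CellTiter-Glo) in HEK 293 cells. Compound treatment ran 48 or 72 hr at 37 degree Celsius, 5% CO2, 95% humidity.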
GPT2 inhibitor = blocks human glutamate pyruvate transaminase 2 | AID 1671188 | Recombinant GPT2, coupled pyruvate oxidase/HRP Amplex Red fluorescence | Q8TD30 | Potency, µM (highest dose often 57.7 µM), for inactives: at the top dose activity change, negative = inhibition, usual class: inhibitors | actives 0.25% (n = 100,000); further: on the % scale 0 is the no-effect control and ±100 the full control effect; nearly all actives have a fitted effect of over 60% in size
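Recombinant GPT2 (10ng/uL) with 250uM a-KG and 2mM L-alanine, 30 min at room temperature, in HEPES pH 7.5 buffer. Pyruvate detected by pyruvate oxidase/HRP/Amplex Red fluorescence after 30 min in the dark; AOA (50uM) as positive control.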
NPR1 antag cnf = confirmation of human Npr1 natriuretic peptide receptor antagonists; shares compounds with hNpr1 antagonist; HEK293 hNpr1 cGMP GloSensor luminescence, ANP-stimulated; Potency, µM (titrated, usually from 57.6 µM), without a hit: at the top dose activity change, negative = inhibition, usual class: inhibitors; actives 76% (n = 1,400); calls by dose curve; further: nearly all actives have a fitted effect of over 70% in size
NPR2 antag = antagonizes human Npr2, subtype selectivity check | HEK293 hNpr2 GloSensor cGMP luminescence, CNP-stimulated | Potency, µM (highest dose often 57.6 µM), without a hit: at the top dose activity change, negative = inhibition, usual class: inhibitors | actives 67% (n = 1,400) | shares compounds with hNpr1 antagonist | AID 1347046; calls by dose curve; further: nearly all actives have a fitted effect of over 70% in size
FLuc counter = inhibits firefly luciferase, false Npr1 antagonist flag; shares compounds with hNpr1 antagonist; purified FLuc enzyme, luminescence, Km substrate; Potency, µM (series often up to 57.6 µM), inactives show top-dose activity change, negative = inhibition, usual class: inhibitors; actives 0.7% (n = 1,400); further: 0% is about no effect
GloSensor cGMP = counter-screen for Npr1 antagonists: GloSensor control cell line; shares compounds with hNpr1 antagonist; HEK293 GloSensor cGMP, SNP-stimulated, luminescence; Potency, µM (highest dose often 57.6 µM), for the others: top-dose activity change, negative = inhibition, hits mostly inhibitors; actives 69% (n = 1,400); calls by dose curve; further: on the % scale 0 is the no-effect control and ±100 the full control effect; nearly all actives have a fitted effect of over 70% in size
An asterisk follows results filed as active; i = inactive; ? = inconclusive; / = no result given; [ ] = dose if it differs, or a comment. Unless noted, the call rests on the fitted dose curve; in most records, active means well fitted curve in the direction sought with a large enough effect; inconclusive means small, poorly fitted or top-dose-only effect, or another doubt; inactive means no such curve, though single readings can be large; an effect the other way counts as inactive or inconclusive. Potency means the concentration at half of the fitted maximal effect.

SMILES | hNpr1 antagonist | FLuc inh | NIH3T3 tox | HEK cytotox | GPT2 inhibitor | NPR1 antag cnf | NPR2 antag | FLuc counter | GloSensor cGMP
FC(F)(F)c1ccc(N2C3CCC2CN(Cc2cccc(-c4cccnc4)c2)C3)cc1 | / | / | -20% | ? | -4% | 7.7µM* | 9.7µM* | -1% | 6.1µM*
CCCCCN(CCC(=O)NCc1ccc2c(c1)OCO2)C(=O)c1cc(C)oc1C | 13µM* | i | 32µM* | ? | ? | ? | ? | 2% | 1%
CN1CCOc2c(C(=O)NCc3cccnc3)cc(-c3ccc(N4CCOCC4)cc3)cc21 | 6% | i | -29% | ? | -2% | / | / | / | /
CC1=C[C@@H](CNC(=O)c2ccccn2)[C@H](C(C)C)C[C@H]1Cc1nnc(-c2ccncc2)o1 | 14µM* | i | ? | 22µM* | -4%[88.5 µM] | 18µM* | 22µM* | -1%[86.2 µM] | 18µM*
COc1cc(F)cc(-c2cnc3[nH]cc(CC(=O)N4CCOCC4)c3c2)c1 | 6.3µM* | i | ? | ? | -32%[88.5 µM] | 3.1µM* | 18µM* | ? | 7.9µM*
CCOC(=O)C1CCN(C(=O)c2cc(-c3ccccc3OC)c3nncn3n2)CC1 | / | / | -23% | -23% | -20% | / | / | / | /
COc1ccc(Cl)cc1NC(=O)c1cc(-c2ccc[nH]2)n[nH]1 | -8% | ? | ? | ? | i | / | / | / | /
CCC[C@H]1CN(C(=O)c2ccccc2Cc2ccc(C)cc2)C[C@@H]1N | -30% | i | 89µM* | ? | i | ? | ? | -1% | -21%
CCOc1ccc(CC(=O)N2CCC(Cc3nc(-c4ccc(OC)cc4)no3)CC2)cc1 | 4.5µM* | i | ? | ? | ? | 2.7µM* | 3.9µM* | -1% | 3.4µM*
COCC(C)NC(=O)c1csc2nc(-c3cccc(C(F)(F)F)c3)cn12 (stereo unspecified) | -2% | i | ? | ? | -19% | / | / | / | /
O=C1N(C2CCN(Cc3ccc(C(F)(F)F)cc3)CC2)Cc2cccn21 | / | / | -29% | ? | 1% | 15µM* | 17µM* | -3% | 12µM*
Cc1cccc(-c2ncc(CN(CCN3CCOCC3)Cc3ccco3)cn2)c1 | 5% | i | -23% | ? | -2% | / | / | / | /
O=C(NCc1cccnc1)c1cnc2n[nH]c(-c3ccccc3)c2n1 | / | / | / | / | / | 25µM* | 13µM* | 0%[86.2 µM] | 10%[86.2 µM]
Cc1nn(-c2ccccc2)c2c1C(C)N(CC1CN(C(=O)NC(C)C)C1)C2=O (stereo unspecified) | / | / | -20% | -6% | / | / | / | / | /
CCN(CC)C(=O)c1csc(N2CCN(c3cccc(Cl)c3)CC2)n1 | 16µM* | i | ? | ? | 0% | 24µM* | 22µM* | 5% | 22µM*
Cc1ccccc1C(=O)N1CCCC1C(=O)N1CCCC1c1nc2ccncc2[nH]1 (stereo unspecified) | / | / | i | i | i | / | / | / | /
N#Cc1ccc(C(=O)NC2CCN(c3cc(-c4ccc(Cl)cc4)[nH]n3)CC2)cc1 | ? | i | -20% | ? | i | ? | ? | -2% | ?
O=C(NCc1cccc(F)c1)[C@@H]1CCCN1c1nccc(Nc2ccccc2Cl)n1 | / | / | ? | ? | i | / | / | / | /
COC(=O)N1CCCCC(NC(=O)CCCc2nc(-c3ccccc3C)no2)C1 (stereo unspecified) | 13µM* | i | ? | 35µM* | ? | 17µM* | 19µM* | -1% | 19µM*
CN1C(=O)C2(CCN(Cc3ccc(C(F)(F)F)cc3)C2)c2ccccc21 (stereo unspecified) | -29% | i | -30% | ? | -3% | / | / | / | /
O=C(NCc1cc(F)cc(F)c1)c1ccc(N2CC3CC(C2)[C@H]2CCCC(=O)N2C3)nc1 (stereo partly specified) | 1% | i | -25% | -9% | i | / | / | / | /
O=C(c1ccc(Cl)cc1)N1CCNc2cnc(Nc3ccccc3)nc2C1 | 32µM* | i | ? | ? | i | 35µM* | 35µM* | -2%[86.2 µM] | 35µM*
CCOC(=O)c1ccc(NC(=O)Cn2c(N(C)Cc3ccccc3)nc(C)cc2=O)cc1 | 14µM* | i | ? | 40µM* | i | 22µM* | 22µM* | 1% | 22µM*
COc1ccc(N2CCN(C(=O)CCc3ccnc(N4CCOCC4)c3)CC2)cc1 | -21% | i | -18% | -11% | -28% | / | / | / | /
Fc1ccccc1-c1nnc([C@H]2CCN(Cc3cccc(Cl)c3)C2)o1 | 0%[70.6 µM] | i | -15%[138 µM] | ? | i | / | / | / | /
CCN1c2cc(C(=O)NCc3ccc(Cl)cc3)ccc2C(=O)N2CCCCC21 (stereo unspecified) | -5% | i | ? | ? | i | / | / | / | /
COc1ccc(-c2nc(CC3CCN(C(=O)c4n[nH]c(=O)c5ccccc45)C3)no2)cc1 (stereo unspecified) | 10µM* | i | ? | 32µM* | i | 12µM* | 11µM* | 0% | 8.6µM*
COc1cccc(-c2noc(CC3CCN(C(=O)c4ccccc4C)CC3)n2)c1 | 13µM* | i | ? | ? | 3% | 12µM* | 17µM* | -5% | 12µM*
CC1=NS(=O)(=O)N(C)C=C1C(=O)OCc1nc(C2CCCCC2)no1 | 13µM* | i | ? | -25% | i | 22µM* | ? | -8% | 17µM*
Cc1cccc(C(=O)N2CCCN(c3cc(-c4ccc(Cl)cc4)[nH]n3)CC2)c1 | -30% | i | ? | ? | -21% | / | / | / | /
